Columns and labels:
[1] = target: T1, Ephrin type-A receptor 3 (Homo sapiens) (UniProt P29320); details: at 10 µM
T1 sequence (whole entry): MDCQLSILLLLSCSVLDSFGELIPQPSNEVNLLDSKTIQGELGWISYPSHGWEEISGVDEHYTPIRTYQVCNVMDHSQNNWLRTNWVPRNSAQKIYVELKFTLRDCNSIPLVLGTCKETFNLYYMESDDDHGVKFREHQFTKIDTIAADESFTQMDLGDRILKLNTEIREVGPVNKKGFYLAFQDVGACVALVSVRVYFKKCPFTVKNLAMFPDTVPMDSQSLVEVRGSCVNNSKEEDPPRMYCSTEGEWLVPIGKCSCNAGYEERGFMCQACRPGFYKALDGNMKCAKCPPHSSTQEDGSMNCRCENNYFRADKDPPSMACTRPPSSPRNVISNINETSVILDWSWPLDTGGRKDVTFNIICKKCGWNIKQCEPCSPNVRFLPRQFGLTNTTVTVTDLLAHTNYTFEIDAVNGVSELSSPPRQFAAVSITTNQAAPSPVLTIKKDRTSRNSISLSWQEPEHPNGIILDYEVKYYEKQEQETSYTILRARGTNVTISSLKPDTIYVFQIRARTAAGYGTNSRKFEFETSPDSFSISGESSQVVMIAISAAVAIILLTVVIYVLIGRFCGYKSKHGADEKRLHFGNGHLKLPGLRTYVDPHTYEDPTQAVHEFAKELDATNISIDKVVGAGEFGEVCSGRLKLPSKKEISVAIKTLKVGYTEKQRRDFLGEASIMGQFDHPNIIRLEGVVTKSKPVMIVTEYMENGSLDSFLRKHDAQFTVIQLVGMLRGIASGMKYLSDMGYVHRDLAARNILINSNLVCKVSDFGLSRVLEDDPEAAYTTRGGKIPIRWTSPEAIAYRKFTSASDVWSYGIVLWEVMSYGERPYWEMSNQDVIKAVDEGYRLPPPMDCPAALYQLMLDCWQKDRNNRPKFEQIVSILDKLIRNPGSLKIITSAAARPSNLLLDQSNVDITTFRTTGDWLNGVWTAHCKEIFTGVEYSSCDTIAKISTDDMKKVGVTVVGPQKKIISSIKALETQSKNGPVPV

[2] = target: Ephrin type-A receptor 4 (Homo sapiens) (UniProt P54764); details: at 1 µM
Chain of Ephrin type-A receptor 4 (Homo sapiens) (P54764 whole entry): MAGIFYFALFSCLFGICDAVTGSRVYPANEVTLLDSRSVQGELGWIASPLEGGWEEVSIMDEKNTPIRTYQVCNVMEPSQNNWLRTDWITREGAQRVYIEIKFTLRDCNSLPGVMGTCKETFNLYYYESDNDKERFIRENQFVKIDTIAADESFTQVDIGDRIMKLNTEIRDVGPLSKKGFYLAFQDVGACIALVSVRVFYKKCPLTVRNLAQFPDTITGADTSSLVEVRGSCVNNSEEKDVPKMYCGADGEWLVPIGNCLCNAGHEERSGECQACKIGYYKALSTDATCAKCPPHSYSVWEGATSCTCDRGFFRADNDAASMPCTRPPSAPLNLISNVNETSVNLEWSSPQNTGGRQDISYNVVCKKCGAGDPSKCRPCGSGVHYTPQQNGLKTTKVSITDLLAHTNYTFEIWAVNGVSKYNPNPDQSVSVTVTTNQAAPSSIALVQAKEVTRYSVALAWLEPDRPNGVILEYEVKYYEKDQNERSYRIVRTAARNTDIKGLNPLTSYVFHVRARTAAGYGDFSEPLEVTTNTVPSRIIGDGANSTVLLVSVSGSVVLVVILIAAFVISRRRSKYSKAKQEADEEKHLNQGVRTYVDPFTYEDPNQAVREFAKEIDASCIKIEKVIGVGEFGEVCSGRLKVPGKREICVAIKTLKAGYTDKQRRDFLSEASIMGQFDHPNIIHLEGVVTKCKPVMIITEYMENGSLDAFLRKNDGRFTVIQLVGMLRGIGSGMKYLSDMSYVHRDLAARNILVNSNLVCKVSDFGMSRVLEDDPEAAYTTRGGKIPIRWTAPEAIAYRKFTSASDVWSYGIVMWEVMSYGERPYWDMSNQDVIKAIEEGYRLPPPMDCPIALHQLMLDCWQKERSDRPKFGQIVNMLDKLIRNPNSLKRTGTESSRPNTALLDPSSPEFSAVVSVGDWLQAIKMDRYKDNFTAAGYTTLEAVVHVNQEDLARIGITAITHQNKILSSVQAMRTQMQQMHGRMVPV

[3] = target: Ephrin type-A receptor 4 (Homo sapiens) (UniProt P54764); details: at 10 µM
[4] = target: Ephrin type-A receptor 5 (Homo sapiens) (UniProt P54756); details: at 1 µM
Chain of Ephrin type-A receptor 5 (Homo sapiens) (P54756 whole entry): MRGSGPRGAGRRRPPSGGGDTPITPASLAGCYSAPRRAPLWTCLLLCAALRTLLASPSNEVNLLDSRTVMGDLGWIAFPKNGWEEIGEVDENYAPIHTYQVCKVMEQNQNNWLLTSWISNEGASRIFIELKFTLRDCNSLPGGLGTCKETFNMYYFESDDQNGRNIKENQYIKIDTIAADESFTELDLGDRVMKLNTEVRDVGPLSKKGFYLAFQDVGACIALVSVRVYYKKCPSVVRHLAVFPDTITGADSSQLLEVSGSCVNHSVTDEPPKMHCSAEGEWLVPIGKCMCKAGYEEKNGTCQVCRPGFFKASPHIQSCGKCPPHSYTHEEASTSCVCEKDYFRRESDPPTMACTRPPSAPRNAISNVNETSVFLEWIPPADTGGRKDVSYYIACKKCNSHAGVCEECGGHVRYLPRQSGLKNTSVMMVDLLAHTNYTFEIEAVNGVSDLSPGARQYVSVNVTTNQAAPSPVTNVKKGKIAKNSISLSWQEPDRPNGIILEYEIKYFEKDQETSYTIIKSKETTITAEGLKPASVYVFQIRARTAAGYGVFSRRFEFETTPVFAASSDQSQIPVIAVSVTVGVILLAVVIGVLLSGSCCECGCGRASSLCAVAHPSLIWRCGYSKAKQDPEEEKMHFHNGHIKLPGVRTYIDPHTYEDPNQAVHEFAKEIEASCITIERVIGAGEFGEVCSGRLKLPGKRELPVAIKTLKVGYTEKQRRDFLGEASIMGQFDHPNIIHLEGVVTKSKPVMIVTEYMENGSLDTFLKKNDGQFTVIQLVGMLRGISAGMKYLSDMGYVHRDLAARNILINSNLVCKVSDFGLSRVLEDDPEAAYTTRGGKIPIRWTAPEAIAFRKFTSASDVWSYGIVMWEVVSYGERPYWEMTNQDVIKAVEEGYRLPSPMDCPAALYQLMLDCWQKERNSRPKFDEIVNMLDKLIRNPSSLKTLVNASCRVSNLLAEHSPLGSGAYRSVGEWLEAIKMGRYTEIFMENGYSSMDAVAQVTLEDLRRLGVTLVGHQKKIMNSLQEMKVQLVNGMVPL

[5] = target: Ephrin type-A receptor 5 (Homo sapiens) (UniProt P54756); details: at 10 µM
[6] = target: Ephrin type-A receptor 7 (Homo sapiens) (UniProt Q15375); details: at 1 µM
Chain of Ephrin type-A receptor 7 (Homo sapiens) (Q15375 28-998 limits assumed): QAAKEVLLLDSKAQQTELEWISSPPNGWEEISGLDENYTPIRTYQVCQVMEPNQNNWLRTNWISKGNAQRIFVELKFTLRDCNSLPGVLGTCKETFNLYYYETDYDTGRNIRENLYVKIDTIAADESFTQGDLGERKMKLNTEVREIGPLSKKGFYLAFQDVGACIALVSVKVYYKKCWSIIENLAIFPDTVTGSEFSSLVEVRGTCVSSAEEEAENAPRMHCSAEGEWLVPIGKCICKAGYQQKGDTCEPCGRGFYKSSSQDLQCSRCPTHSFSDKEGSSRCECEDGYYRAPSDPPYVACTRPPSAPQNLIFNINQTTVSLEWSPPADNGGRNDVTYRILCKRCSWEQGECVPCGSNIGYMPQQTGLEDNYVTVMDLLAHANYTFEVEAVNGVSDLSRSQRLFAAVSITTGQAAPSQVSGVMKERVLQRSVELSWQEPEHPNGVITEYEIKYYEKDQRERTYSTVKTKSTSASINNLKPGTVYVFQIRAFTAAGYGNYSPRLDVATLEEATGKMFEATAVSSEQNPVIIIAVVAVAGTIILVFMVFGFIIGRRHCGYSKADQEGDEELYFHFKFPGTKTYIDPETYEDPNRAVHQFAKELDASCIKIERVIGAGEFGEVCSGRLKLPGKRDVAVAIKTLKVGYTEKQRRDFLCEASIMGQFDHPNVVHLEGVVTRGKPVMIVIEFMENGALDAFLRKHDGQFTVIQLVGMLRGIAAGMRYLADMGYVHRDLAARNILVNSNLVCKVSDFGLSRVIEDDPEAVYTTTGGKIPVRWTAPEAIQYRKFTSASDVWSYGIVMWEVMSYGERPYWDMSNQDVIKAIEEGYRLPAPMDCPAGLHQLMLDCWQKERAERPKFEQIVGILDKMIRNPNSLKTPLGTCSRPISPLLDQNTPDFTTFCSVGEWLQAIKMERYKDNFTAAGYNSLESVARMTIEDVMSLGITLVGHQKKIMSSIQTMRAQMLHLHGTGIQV

[7] = target: Ephrin type-A receptor 7 (Homo sapiens) (UniProt Q15375); details: at 10 µM
[8] = target: T2, Ephrin type-A receptor 8 (Homo sapiens) (UniProt P29322); details: at 1 µM
T2 sequence (whole entry): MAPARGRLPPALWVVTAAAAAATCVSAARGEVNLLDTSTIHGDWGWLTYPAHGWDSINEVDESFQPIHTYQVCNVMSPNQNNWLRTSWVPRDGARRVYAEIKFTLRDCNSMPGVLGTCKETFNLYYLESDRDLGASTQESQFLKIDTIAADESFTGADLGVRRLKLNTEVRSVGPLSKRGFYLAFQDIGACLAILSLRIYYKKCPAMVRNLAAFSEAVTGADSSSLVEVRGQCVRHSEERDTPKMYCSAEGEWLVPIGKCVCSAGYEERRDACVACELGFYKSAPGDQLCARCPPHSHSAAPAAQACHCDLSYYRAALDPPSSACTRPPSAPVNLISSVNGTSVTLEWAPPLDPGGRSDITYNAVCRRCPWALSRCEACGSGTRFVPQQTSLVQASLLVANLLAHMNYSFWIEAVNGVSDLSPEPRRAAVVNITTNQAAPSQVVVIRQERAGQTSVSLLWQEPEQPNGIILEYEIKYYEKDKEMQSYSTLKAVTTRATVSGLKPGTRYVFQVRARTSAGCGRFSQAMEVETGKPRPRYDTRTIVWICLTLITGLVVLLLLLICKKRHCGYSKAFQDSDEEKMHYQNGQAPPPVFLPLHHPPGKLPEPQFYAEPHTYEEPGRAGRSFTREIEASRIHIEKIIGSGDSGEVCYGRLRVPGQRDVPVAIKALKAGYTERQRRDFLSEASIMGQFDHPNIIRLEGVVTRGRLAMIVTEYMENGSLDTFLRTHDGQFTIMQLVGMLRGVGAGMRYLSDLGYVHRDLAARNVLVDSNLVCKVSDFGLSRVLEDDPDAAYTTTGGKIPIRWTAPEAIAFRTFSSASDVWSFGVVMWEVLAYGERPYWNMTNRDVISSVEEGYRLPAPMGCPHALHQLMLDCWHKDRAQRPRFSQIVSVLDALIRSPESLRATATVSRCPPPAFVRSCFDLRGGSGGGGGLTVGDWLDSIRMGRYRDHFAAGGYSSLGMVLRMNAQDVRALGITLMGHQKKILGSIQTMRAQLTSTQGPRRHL

[9] = target: T2, Ephrin type-A receptor 8 (Homo sapiens); details: at 10 µM
[10] = target: T3, Ephrin type-B receptor 1 (Homo sapiens) (UniProt P54762); details: at 1 µM
T3 sequence (whole entry): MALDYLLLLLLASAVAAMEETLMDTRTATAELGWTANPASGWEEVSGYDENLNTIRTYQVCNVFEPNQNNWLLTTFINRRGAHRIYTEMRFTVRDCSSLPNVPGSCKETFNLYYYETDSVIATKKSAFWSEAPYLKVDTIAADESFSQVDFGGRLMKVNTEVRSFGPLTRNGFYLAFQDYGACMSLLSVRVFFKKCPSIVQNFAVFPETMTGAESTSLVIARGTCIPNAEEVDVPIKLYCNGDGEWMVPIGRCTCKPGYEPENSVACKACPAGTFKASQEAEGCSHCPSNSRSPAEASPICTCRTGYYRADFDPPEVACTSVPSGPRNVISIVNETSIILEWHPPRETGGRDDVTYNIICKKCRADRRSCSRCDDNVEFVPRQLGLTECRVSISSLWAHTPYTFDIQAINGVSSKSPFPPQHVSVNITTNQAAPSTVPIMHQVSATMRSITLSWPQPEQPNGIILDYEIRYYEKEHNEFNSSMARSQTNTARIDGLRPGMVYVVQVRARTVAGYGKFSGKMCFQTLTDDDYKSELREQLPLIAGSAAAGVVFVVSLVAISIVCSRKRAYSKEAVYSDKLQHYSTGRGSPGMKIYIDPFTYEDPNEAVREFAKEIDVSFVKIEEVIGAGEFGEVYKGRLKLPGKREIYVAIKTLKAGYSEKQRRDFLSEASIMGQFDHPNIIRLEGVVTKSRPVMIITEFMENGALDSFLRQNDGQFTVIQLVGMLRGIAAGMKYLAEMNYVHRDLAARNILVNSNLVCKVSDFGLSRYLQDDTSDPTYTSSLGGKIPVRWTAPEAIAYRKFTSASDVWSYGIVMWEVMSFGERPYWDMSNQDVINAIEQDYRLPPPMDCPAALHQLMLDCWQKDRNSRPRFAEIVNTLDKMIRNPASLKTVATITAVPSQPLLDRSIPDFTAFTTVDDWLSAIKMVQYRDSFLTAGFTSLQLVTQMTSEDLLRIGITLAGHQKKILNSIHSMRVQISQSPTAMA

O=C1NC(=O)/C(=C\c2ccc3nccnc3c2)S1
residual activity [1]: 87% | residual activity [2]: 108% | residual activity [3]: 106% | residual activity [4]: 132% | residual activity [5]: 101% | residual activity [6]: 97% | residual activity [7]: 94% | residual activity [8]: 88% | residual activity [9]: 94% | residual activity [10]: 115%
